Only some compounds are listed: those with a hit (about 6.6% of all), similar ones and a draw of the others.
Mdm2 MdmX PPI = human Mdm2/MdmX binding inhibition. 3% of 330,000 active. SaOS-2 split-luciferase Mdm2/MdmX complementation, luminescence. AID 485346. O15151+Q00987. inhibition, % at 8 µM;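 active = inhibition of at least 50% at 8 µM in the primary screen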
GRIN3A LBD mod = NR3A (human) ligand-binding domain modulation. NR3A LBD differential scanning fluorimetry, Tm shift; 0% = protein alone, 100% = glycine-bound protein. AID 1259313. Tm shift relative to glycine control, % at 25 µM. 2.5% of 340,000 active;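 active = melting temperature shift of at least 10% of the positive control shift, at one fixed dose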
CSC inhib = cancer stem cell inhibition. 1.1% of 300,000 active. inhibition, % at 7.5 µM. cancer stem cell-like cells viability, luminescence; in the data active = inhibition above about 75%; tested in HMLE shEcad cells
MPTP inh = inhibitors of mitochondrial permeability transition pore. 1.4% of 360,000 active. inhibition, % at 10 µM. AID 602449. isolated mouse mitochondria, Ca2+ swelling absorbance, 30 min;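 active = inhibition of 50% or more, scaled per plate between neutral and stimulator controls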;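 also: 0% = DMSO wells given calcium and 100% = 1 mM EGTA wells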
Beta apoptosis = blocks beta cell apoptosis. INS-1E cytokine-induced death, ATP luminescence, 48 h; percent of positive-control rescue, neutral wells zero. protection from apoptosis, % (test concentration not listed). 0.8% of 300,000 active. AID 435005;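 active = Every replicate reaches about 75%, or at least half do and their mean reaches it too, limit read from the data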;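 also: 0% = cytokine-treated negative control wells and 100% = positive control rescue; higher means more ATP so stronger rescue from cytokine killing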
Gli-Sufu antag = antagonists of Gli-Sufu signaling; inhibition, % at 5 µM; 0.74% of 340,000 active; Sufu-KO-LIGHT fibroblasts, Gli luciferase reporter luminescence;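 active = inhibition above about 55%, limit read from the data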;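 also: 0% = DMSO-treated cells and 100% = wells with medium but no cells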
An asterisk follows results filed as active; x = no result shown.

SMILES	Mdm2 MdmX PPI	GRIN3A LBD mod	CSC inhib	MPTP inh	Beta apoptosis	Gli-Sufu antag
CC1=NN(c2nc(-c3ccc(C)cc3)cs2)C(=O)C1N=Nc1ccc(C(N)=O)cc1 (stereo unspecified)	x	27*	-16	4	79*	9
N#Cc1cc(-c2ccccc2)nc(N2CCNCC2)n1	21	11*	27	-1	-7	11
CC(C)c1ccccc1-n1c(SCC(=O)N2CCc3ccccc3C2)nc2ccccc2c1=O	48	-1	12	5	121*	35
NS(=O)(=O)c1cc(C(=O)Nc2ccc3c(c2)CCC3)ccc1Cl	-34	-7	-5	-1	0	-41
COc1cc(NC(C)C(=O)N2CC(C)OC(C)C2)cc(OC)c1 (stereo unspecified)	-2	8	8	1	-5	-1
COc1cc(C[C@H](C)[C@H](C)Cc2ccc3c(c2)OCO3)ccc1O	-17	-36	127*	3	-11	-12
Cc1cccc(NC(=O)CNC(=O)COC(=O)C2CC2C)c1C (stereo unspecified)	-12	0	-2	0	2	-3
C[C@H]1CN([C@@H](C)CO)C(=O)CCCn2cc(nn2)CO[C@@H]1CN(C)C(=O)NC1CCCCC1	x	x	x	-1	x	x
CCOc1ccccc1-n1c(SCC(=O)N2CCOCC2)nc2ccccc2c1=O	6	3	x	-1	0	1
Cc1ccc(Nc2nc(=O)c3cccnc3s2)c(Br)c1	49	0	22	1	-6	-2
COc1ccc(Nc2nc(-c3cccc([N+](=O)[O-])c3)nc3ccccc23)c(OC)c1	39	21*	x	1	-2	10
O=C1CN(C(=O)/C=C/c2ccc(Br)cc2)CCN1	x	-4	2	0	-1	-3
COC(=O)c1c(NC(=O)CC2SC(N)=NC2=O)sc2c1CCC(C(C)(C)C)C2 (stereo unspecified)	36	-9	109*	1	0	5
Brc1ccc(C2=CC(c3cccs3)n3ncnc3N2)cc1 (stereo unspecified)	1	-3	-3	24	30	98*
O=S(=O)(Nc1cc(Sc2cccc3cccnc23)c(O)c2ccccc12)c1ccc(F)cc1	x	1	119*	x	102*	96*
COc1ccc(C(=O)Nc2ccc(-c3ccc(NC(=O)c4ccc(OC)cc4)c(OC)c3)cc2OC)cc1	46	28*	-10	2	9	11
CC1(C)CC(O)CC(C)(C)N1CC(O)COCc1ccccc1 (stereo unspecified)	8	-8	2	-1	-6	-5
Cc1cc(NC(=O)/C=C/c2ccccc2Cl)no1	-66	0	-3	1	4	-28
CN(Cc1ccccc1)C(=O)c1cccc(NC(=O)Cc2ccc(NC(=O)C3CCN(C(=O)CCc4ccccc4)CC3)cc2)c1	x	17*	x	2	x	20
CC(=O)Nc1ccc(NC(=O)C(NS(=O)(=O)c2cccc3nsnc23)C(C)C)cc1 (stereo unspecified)	12	10*	-2	-1	2	-34
CCOc1ccc2nc(NC(=O)CSc3ccccc3)sc2c1	15	30*	-4	-1	-8	-1
O=C(C1CCN(c2ncnc3c2nc2n3CCCCC2)CC1)N1CCN(c2cccc(Cl)c2)CC1	36	-1	26	-2	36	56*
CSC(=Nc1ccccc1)N=C(SCc1ccccc1)N(C)C	x	11*	x	24	x	25
CC(=O)Oc1ccc(-c2csc(Nc3ccc(Cl)cn3)n2)cc1	18	32*	95*	-1	x	-37
COc1cc(NC(=O)COC(=O)CO/N=C(\C)c2ccc3c(c2)OCO3)cc(OC)c1	21	-4	-7	0	-2	-6
SMILES	Mdm2 MdmX PPI	GRIN3A LBD mod	CSC inhib	MPTP inh	Beta apoptosis	Gli-Sufu antag
O=C(NC1CCCC1)C(c1ccncc1)N(Cc1ccccc1)C(=O)c1ccc(-c2ccccc2)[nH]1 (stereo unspecified)	19	-1	15	0	x	-4
COC(=O)c1c(C)oc2ccc(N(C(=O)c3ccncc3)S(=O)(=O)c3ccc4ccccc4c3)cc12	42	4	8	39	105*	9
CCOC(=O)c1cc(-c2cccs2)nc2c1c(C)nn2-c1ccccn1	36	5	104*	1	65	12
C/C(=N\Nc1cccc(Cl)c1)C1(C)N(O)C(C)(C)C(c2ccco2)=[N+]1[O-] (stereo unspecified)	5	2	84*	2	7	1
N#Cc1nc(Nc2cccc(Cl)c2)c2ncn(C3CCCC3)c2n1	31	11*	7	2	1	26
O=C(O)c1cc(-c2c[nH]c3ccccc23)nc2ccc3ccccc3c12	-41	11*	-8	0	-1	-13
O=[N+]([O-])c1cc(C(F)(F)F)ccc1NCCc1c[nH]c2ccccc12	20	29*	99*	11	2	4
O=C(Nc1ccc(S(=O)(=O)NCc2ccccc2)cc1)Nc1ccc2c(c1)OCO2	-25	36*	-12	33	41	-16
O=C1NN(c2ccccc2)C(=O)/C1=C\c1ccc(-c2cc([N+](=O)[O-])ccc2O)o1	4	23*	x	17	x	-4
COc1ccc(NC(=O)Nc2cccc3ccccc23)cc1OC	29	-1	-4	0	-3	-11
COCCNC(=O)CN1N=C(c2ccc(C)cc2)CCC1=O	9	-1	-4	1	-5	5
CC(C)C[C@H]1CN(CCCC[C@@H]2CNC(=O)C(=O)N2Cc2ccccc2)C(=O)C(=O)N1CCC1CCCCC1	x	x	x	-3	x	x
CC(C)(C)c1ccc(-c2noc(-c3ccno3)n2)cc1	-158	12*	10	1	15	-44
CC(=O)Oc1ccc(N(C(C)=O)S(=O)(=O)c2ccccc2)c2ccccc12	x	x	x	0	x	x
Cc1ccc(C=Nc2ccccc2C(N)=O)s1	29	3	78*	0	8	10
COc1cc2c(c(O)c1OC)C1Cc3ccc(OC)c(OC)c3CN1CC2 (stereo unspecified)	x	x	x	-1	x	x
NNc1ccc2c(C(F)(F)F)cc(C(F)(F)F)nc2n1	29	0	11	0	-6	-17
CS(=O)(=O)NCCCNc1ccc(C(F)(F)F)cc1[N+](=O)[O-]	-1	-1	-9	2	1	2
COc1cc(/C=C2\CCc3ccccc3C2=O)cc(OC)c1OC	27	10	-12	3	1	8
CCOC(=O)c1c(NC(=O)c2cc(-c3ccc(Cl)s3)nc3ccccc23)sc(C(N)=O)c1C	x	-10	14	2	77*	1
Cc1cccc(OC(C)C(=O)Nc2ccccc2C(=O)N2CCCCC2)c1 (stereo unspecified)	-3	1	-7	0	-1	4
CCOc1ccc2nc(N/C(N)=N/C(=S)Nc3ccc(OC)cc3)nc(C)c2c1	28	27*	x	-2	4	-9
NC(=O)N/N=C/c1ccc(-c2ccc([N+](=O)[O-])cc2)o1	4	2	-5	1	4	-5
CSc1ccccc1C(=O)Nc1ccc2c(c1)CCC2	-27	10*	1	1	8	10

Screens as filed in PubChem BioAssay.
